Measurements as given in the supplement of paper PMC6089552.
In all, about 3,200 compounds went through this assay and about 300 (9.4%) showed activity. Many of the other results were omitted from the sample, so actives are more common in it than they were.

Tested on: A673/TR/shEF
Assay: cell viability (LOESS-normalised, relative to median of negative controls) (log2 ratio); higher = more viable cells (less compound effect), active = hit call of the paper (over 3 MAD below the median)
Settings: treatment time: 72 h
Procedure, shortened: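 A673/TR/shEF Ewing sarcoma cells (1,500 per well, 384-well plates) were grown with or without doxycycline to induce EWS-FLI1 shRNA knockdown, starting 24 h before compounds. Library compounds at two or more concentrations, with DMSO controls, were added for three days. Cell viability was read by CellTiter-Glo luminescence on an Envision reader, then LOESS-corrected per plate, divided by the median of negative controls and log2-transformed. Hits were wells at least three median absolute deviations from the median of all screened wells.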

[1] = 0.25 µM, library screen: screen1, EWS-FLI1 expression: high (no doxycycline)
[2] = 0.25 µM, library screen: screen1, EWS-FLI1 expression: low (doxycycline-induced shRNA knockdown)
[3] = 2.5 µM, library screen: screen1, EWS-FLI1 expression: high (no doxycycline)
[4] = 2.5 µM, library screen: screen1, EWS-FLI1 expression: low (doxycycline-induced shRNA knockdown)
[5] = 0.25 µM, library screen: screen2, EWS-FLI1 expression: high (no doxycycline)
[6] = 0.25 µM, library screen: screen2, EWS-FLI1 expression: low (doxycycline-induced shRNA knockdown)
[7] = 2.5 µM, library screen: screen2, EWS-FLI1 expression: high (no doxycycline)
[8] = 2.5 µM, library screen: screen2, EWS-FLI1 expression: low (doxycycline-induced shRNA knockdown)

Measured: cell viability (log2)

C=C(C)c1cc2cc(C(C)=O)c(O)cc2o1
inactive: [1] 0.113 | [2] 0.098 | [3] 0.0228 | [4] 0.00912

OCC(O)Cc1ccc2c(c1)OCO2 (stereo not drawn)
inactive: [1] 0.0615 | [2] 0.039 | [3] 0.0501 | [4] 0.111

CC1(C)C(=O)[C@@H]2O[C@@H]2[C@@]2(C)C1C[C@@H](O)[C@]1(C)C2CC[C@@]2(C)[C@H](c3ccoc3)OC(=O)C3OC321 (stereo partly drawn)
inactive: [1] 0.0599 | [2] 0.093 | [3] 0.0793 | [4] 0.18

CC1(C)C(=O)C=C[C@]2(C)[C@H]3CC[C@@]4(C)[C@H](c5ccoc5)OC(=O)[C@H]5O[C@]54[C@]3(C)[C@H](O)C[C@@H]12
inactive: [1] -0.0265 | [2] 0.039 | [3] 0.0641 | [4] 0.0262

Cc1ccccc1CN1CCN(Cc2ccc(F)cc2)CC1
inactive: [1] 0.0915 | [2] 0.13 | [3] 0.113 | [4] 0.0962

C[C@H]1CC[C@]2(NC1)O[C@H]1C[C@H]3[C@@H]4CC[C@H]5C[C@@H](O[C@@H]6O[C@H](CO)[C@H](O[C@@H]7O[C@H](CO)[C@@H](O)[C@H](O[C@@H]8OC[C@@H](O)[C@H](O)[C@H]8O)[C@H]7O[C@@H]7O[C@H](CO)[C@@H](O)[C@H](O)[C@H]7O)[C@H](O)[C@H]6O)CC[C@]5(C)[C@H]4CC[C@]3(C)[C@H]1[C@@H]2C
inactive: [1] 0.0131 | [2] -0.12
active: [3] -1.17 | [4] -1.98

C[C@@H]1CC[C@@]2(OC1)O[C@H]1[C@@H](O)[C@H]3[C@@H]4CC[C@H]5C[C@@H](O[C@@H]6O[C@H](CO)[C@H](O[C@@H]7O[C@H](CO)C(O)[C@H](O[C@@H]8OC[C@@H](O)[C@H](O)[C@H]8O)[C@H]7O[C@@H]7O[C@H](CO)[C@H](O)[C@H](O[C@@H]8O[C@H](CO)[C@@H](O)[C@H](O)[C@H]8O)[C@H]7O)[C@H](O)[C@H]6O)[C@H](O)C[C@]5(C)[C@H]4CC[C@]3(C)[C@H]1[C@@H]2C (stereo partly drawn)
inactive: [1] 0.0473 | [2] 0.00355 | [3] 0.099 | [4] 0.184

C[C@H]1CC[C@]2(NC1)O[C@H]1C[C@H]3[C@@H]4CC[C@H]5C[C@@H](O)CC[C@]5(C)[C@H]4CC[C@]3(C)[C@H]1[C@@H]2C
inactive: [1] 0.0391 | [2] 1.7e-05 | [3] 0.161 | [4] 0.0669

CCNc1nc(Cl)nc(NC(C)C)n1
inactive: [1] 0.143 | [2] 0.0518 | [3] 0.132 | [4] 0.0856

CCC1(C2=NCCN2)Cc2ccccc2O1 (stereo not drawn)
inactive: [5] 0.203 | [6] 0.0265 | [7] 0.184 | [8] 0.0979

CC[C@@]1([C@H]2O[C@H]([C@H]3O[C@@](O)(CO)[C@H](C)C[C@@H]3C)C[C@H]2C)CC[C@H]([C@@]2(C)CC[C@]3(C[C@H](O)[C@@H](C)[C@@H]([C@H](C)[C@H](OC)[C@@H](C)C(=O)O)O3)O2)O1
inactive: [1] -0.0386 | [2] 0.12 | [4] 0.0352
active: [3] -0.325

CO[C@@H]1C[C@@H](C[C@H]2CC[C@H](C)[C@H]([C@@H](C)C(=O)O)O2)O[C@]2(O[C@](C)([C@H]3CC[C@@](C)([C@@H]4O[C@@H]([C@H]5O[C@@](O)(CO)[C@H](C)C[C@@H]5C)C[C@@H]4C)O3)C[C@H]2C)[C@@H]1C
active: [3] -0.685
inactive: [1] 0.0701 | [2] 0.147 | [4] -0.0408

CN1CCc2cc(O)cc3c2C1Cc1ccc(O)c(O)c1-3 (stereo not drawn)
inactive: [5] 0.248 | [6] 0.14 | [7] 0.197 | [8] 0.135

Nc1ccc2c(n1)[nH]c1ccccc12
inactive: [5] 0.156 | [6] 0.0674 | [7] 0.0702 | [8] 0.0934

Nc1ccc(CCN2CCN(c3cccc(C(F)(F)F)c3)CC2)cc1
inactive: [5] 0.0196 | [6] 0.0537 | [7] 0.131 | [8] 0.044

C[C@@H]1C[C@H]2CC(=O)[C@H]3CCCN4CCC[C@H]2[C@]34C1
inactive: [1] 0.103 | [2] 0.0455 | [3] 0.108 | [4] 0.0845

O=P1(N(CCCl)CCCl)NCCCO1 (stereo not drawn)
inactive: 0.025 µM, library screen: screen2, EWS-FLI1 expression: high (no doxycycline) 0.105 | 0.025 µM, library screen: screen2, EWS-FLI1 expression: low (doxycycline-induced shRNA knockdown) 0.0824 | 0.103 µM, library screen: screen3, EWS-FLI1 expression: high (no doxycycline) 0.146 | 0.103 µM, library screen: screen3, EWS-FLI1 expression: low (doxycycline-induced shRNA knockdown) 0.0804 | [1] 0.11 | [2] 0.163 | [5] 0.137 | [6] 0.0863 | 0.308 µM, library screen: screen3, EWS-FLI1 expression: high (no doxycycline) 0.0638 | 0.308 µM, library screen: screen3, EWS-FLI1 expression: low (doxycycline-induced shRNA knockdown) 0.0134 | 0.926 µM, library screen: screen3, EWS-FLI1 expression: high (no doxycycline) 0.0846 | 0.926 µM, library screen: screen3, EWS-FLI1 expression: low (doxycycline-induced shRNA knockdown) 0.061 | [3] 0.228 | [4] 0.17 | [7] 0.122 | [8] 0.0525 | 2.8 µM, library screen: screen3, EWS-FLI1 expression: high (no doxycycline) 0.114 | 2.8 µM, library screen: screen3, EWS-FLI1 expression: low (doxycycline-induced shRNA knockdown) 0.0823 | 8.3 µM, library screen: screen3, EWS-FLI1 expression: high (no doxycycline) 0.0653 | 8.3 µM, library screen: screen3, EWS-FLI1 expression: low (doxycycline-induced shRNA knockdown) 0.1 | 25 µM, library screen: screen2, EWS-FLI1 expression: high (no doxycycline) 0.0276 | 25 µM, library screen: screen2, EWS-FLI1 expression: low (doxycycline-induced shRNA knockdown) 0.165 | 25 µM, library screen: screen3, EWS-FLI1 expression: high (no doxycycline) 0.071 | 25 µM, library screen: screen3, EWS-FLI1 expression: low (doxycycline-induced shRNA knockdown) 0.141
